Source: PubChem (National Center for Advancing Translational Sciences (NCATS))
Sampled rows, rich in hits. Any-hit rate of the full collection: about 19%.
Giardia killer: Giardia lamblia killing. Giardia lamblia trophozoite viability. activity change, % at 7.66 µM, hits read low. 340,000 tested, 0.15% active. AID 540267; in the data active means activity change below about -80%; inconclusive means between about -30% and that limit;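 further: parasites exposed to compound for two days anaerobically before the ATP read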
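Each well holds 100 Giardia trophozoites and compound. After two days (48 hrs) at 37 deg C in anaerobic conditions, ATP is quantified by luminescence.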
TDP1 inh: blocks human tyrosyl-DNA phosphodiesterase 1; Q9NUW8; recombinant TDP1, AlphaScreen DNA substrate cleavage; Potency, µM (doses to about 130 µM), without a hit: top-dose activity change, negative = inhibition, actives largely listed as inhibitors; 350,000 tested, 0.28% active; AID 485290; further: potency means the concentration at half of the fitted maximal effect; nearly all actives have a fitted effect of over 40% in size
Target sequence (Q9NUW8 whole entry, looked up): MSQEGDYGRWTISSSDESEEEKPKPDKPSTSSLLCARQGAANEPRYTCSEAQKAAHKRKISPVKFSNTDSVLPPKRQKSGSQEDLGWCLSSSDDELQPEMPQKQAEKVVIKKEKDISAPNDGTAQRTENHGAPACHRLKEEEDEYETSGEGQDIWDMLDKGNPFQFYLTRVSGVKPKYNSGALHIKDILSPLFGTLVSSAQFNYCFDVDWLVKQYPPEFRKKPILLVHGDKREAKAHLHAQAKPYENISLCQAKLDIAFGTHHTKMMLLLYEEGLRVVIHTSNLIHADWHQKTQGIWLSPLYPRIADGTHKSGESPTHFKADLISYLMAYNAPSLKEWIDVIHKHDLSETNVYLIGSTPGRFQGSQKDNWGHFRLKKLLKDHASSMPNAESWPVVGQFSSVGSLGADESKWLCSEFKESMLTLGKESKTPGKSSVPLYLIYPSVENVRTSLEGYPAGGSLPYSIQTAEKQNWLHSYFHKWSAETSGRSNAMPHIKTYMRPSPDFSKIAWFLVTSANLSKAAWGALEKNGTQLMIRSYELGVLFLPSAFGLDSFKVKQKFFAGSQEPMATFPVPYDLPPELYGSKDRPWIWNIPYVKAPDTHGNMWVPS
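E. coli-derived human Tdp1, 1 nM final. Cpd preinc 15 min RT; substrate 15 nM final, 5 min RT; AS bead mix 10 ug/ml final, 10 min RT. Signal loss = tyrosine-FITC cleavage. No-enzyme wells = max signal.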
IL1B secr inh: inflammasome signaling inhibition, IL-1 beta readout. THP-1 LPS/ATP IL-1B secretion, AlphaLISA, 16 h; hits give low values. activity change, % at 57.5 µM. 360,000 tested, 4.7% active; in the data active means activity change below about -50%; inconclusive means mostly about -30% to -49%
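THP-1 cells pretreated 1 hr with compounds (up to 57.5 uM final), then stimulated with LPS (250 ng/mL final) plus ATP (1.25 mM final); secreted IL-1B measured by AlphaLISA after 16 hr, decreased signal indicating inhibition.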
DT40 TDP1 no CPT: qHTS for Inhibitors of human tyrosyl-DNA phosphodiesterase 1 (TDP1): qHTS in cells in absence of CPT; 420,000 tested, 15% active; DT40 Tdp1-/- hTDP1 cells, no CPT, ATP luminescence, 48 h; Potency, µM (titrated, usually from 46.2 µM), without a hit: top-dose activity change, negative = growth inhibition, hits mostly inhibitors; further: potency means the concentration at half of the fitted maximal effect; nearly all actives have a fitted effect of over 55% in size
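No-CPT arm: Tdp1-/-;hTDP1 DT40 cells (400/well) plus compounds, incubated ≥48 hr at 37 °C. Readout CellTiter-Glo luminescence.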
TDP1 cell CPT: DT40-hTDP1 cell growth loss with CPT; Potency, µM (series often up to 46.2 µM), inactives show top-dose activity change, negative = growth inhibition, most hits filed as inhibitors; chicken DT40 Tdp1-/-;hTDP1 cells + 20 nM CPT, ATP luminescence, 48 h; 420,000 tested, 12% active; further: potency means the concentration at half of the fitted maximal effect; nearly all actives have a fitted effect of over 55% in size
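Chicken DT40 Tdp1-/- cells complemented with human TDP1, 400 cells/well, exposed to compounds plus 20 nM camptothecin for at least 48 h at 37 C; viability read as ATP content by CellTiter-Glo luminescence.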
ELG1 DNA repair: inhibitors of ELG1-dependent DNA repair in HEK293T cells. HEK293T ELG1-luciferase reporter, luminescence, 16 h; DNA damage induced by 5-fluorouridine. Potency, µM (highest dose often 46.1 µM), for inactives: at the top dose activity change, negative = inhibition, usual class: inhibitors. 330,000 tested, 2.3% active. AID 504467; further: potency means the concentration at half of the fitted maximal effect; nearly all actives have a fitted effect of over 55% in size
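Cells (2,000 per well) received 5-fluorouridine plus test compound or DMSO and were incubated 16 hr at 37 °C, 5% CO2. Luciferase activity was read by luminescence 30 min after ONE-Glo addition; signal suppression marked inhibition of damage-induced ELG1 function.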
Active calls of the source: *; ? = inconclusive; . = no result given; [ ] = another dose, or the depositor's remark. Unless noted, the call rests on the fitted dose curve; in most records, active means well fitted curve in the direction sought with a large enough effect; inconclusive means small, poorly fitted or top-dose-only effect, or another doubt; inactive means no such curve, though single readings can be large; an effect the other way counts as inactive or inconclusive. On the % scale 0 is the no-effect control and ±100 the full control effect.

SMILES	Giardia killer	TDP1 inh	IL1B secr inh	DT40 TDP1 no CPT	TDP1 cell CPT	ELG1 DNA repair
COc1ccc(C2CC(c3ccccc3)=NN2S(=O)(=O)c2ccccc2)c(OC)c1 (stereo unspecified)	1	5%	3	21µM*	?	13%
CCOC(=O)c1c(NC(=O)C2c3ccccc3Oc3ccccc32)sc(C(=O)N(CC)CC)c1C	4	-11%	-19	23µM*	18µM*	?
CCc1c(O)nc(SCC(=O)Nc2nc3ccccc3s2)n(C2CCCCC2)c1=O	-13	.	41	?	-21%	5%
COc1cc(OC)cc(C(=O)NCC(=O)OCC(=O)NCc2ccco2)c1	-3	0%	0	-3%	-1%	3%
Cc1ccc(NS(=O)(=O)c2ccc(F)cc2)cc1C	.	1%	.	.	.	.
O=C(c1cccc(-c2cncc3nccn23)c1)N1CCOCC1	.	.	15	-3%	-45%	.
Nc1c(C(=O)NC2CC2)c2nc3ccccc3nc2n1-c1ccc2c(c1)OCO2	15	5%	-51*	?	?	16µM*
COc1ccc(OC)c(C(=O)CC2(O)C(=O)N(Cc3ccccc3C)c3ccccc32)c1 (stereo unspecified)	.	.	.	5.8µM*	16µM*	.
Clc1ccc(-c2csc(N/N=C/c3cccnc3)n2)c(Cl)c1	11	79µM*	95	?	?	-27%
CS(=O)(=O)Nc1ccccc1NS(C)(=O)=O	-8	.	-58*	-11%	-1%	16%
CC(C)n1c(/C=C/c2ccccc2)nc2ccccc21	1	-1%	-78*	?	-6%	?
O=C(Nc1ccc(N2CCOCC2)c(Cl)c1)C1CCCCC1	-8	-7%	-22	16µM*	21µM*	21µM*
CC(Oc1ccc(F)cc1)C(=O)Nc1cc(-c2ccc(F)c(F)c2)no1 (stereo unspecified)	.	-6%	.	-21%	?	.
CC(=O)Nc1ccc(S(=O)(=O)N2CCN(c3nc(C)cc(C)n3)CC2)cc1	-8	3%	0	0%	-19%	-5%
CCN(CC)CCOC(c1ccccc1)c1ccc(C)cc1 (stereo unspecified)	5	0%	?	?	?	-19%
CCc1ccc(NC(=O)CSC2=Nc3ccccc3C3=NC(CCC(=O)NCc4ccco4)C(=O)N23)cc1 (stereo unspecified)	.	4%	.	?	?	.
Cc1cc2n(n1)CCCN2C(=O)Nc1cccc(C)c1C	.	0%	.	-10%	-14%	.
Cc1ccc(C)c(CN2C(=O)c3ccccc3S(=O)c3ccc(C(=O)NCCc4ccc(Cl)cc4)cc32)c1 (stereo unspecified)	.	2%	.	7.3µM*	13µM*	.
O=C(NCCC(F)(F)F)C1Cc2c(-c3ccc(Cl)cc3)ccnc2O1 (stereo unspecified)	.	.	-8	?	?	.
CC(C)CNS(=O)(=O)c1cc(C(=O)N2CC(C)OC(C)C2)c(Cl)cc1Cl (stereo unspecified)	6	1%	-1	23µM*	?	3%
Oc1cccc(C=Nc2cccc3ccccc23)c1O	-21	10%	-59*	?	?	-13%
COc1ccccc1CN1CCCC(CN(CCN(C)C)C(=O)c2ccc(C)cc2)C1 (stereo unspecified)	9	.	-27	-20%	-25%	-1%
CC(C)NC(=O)COC(=O)c1ccccc1OCC(=O)Nc1ccc(Br)cc1	.	.	.	-4%	-57%	.
O=C(NCCc1csc(-c2ccc(F)cc2)n1)C(=O)Nc1ccc(Cl)cc1	.	2%	.	?	?	.
COc1ccc(-n2c(=S)[nH]c3cc(C(=O)NCCCN4CCOCC4)ccc3c2=O)cc1OC	-12	0%	14	-6%	-12%	24%
SMILES	Giardia killer	TDP1 inh	IL1B secr inh	DT40 TDP1 no CPT	TDP1 cell CPT	ELG1 DNA repair
COc1cccc(C=C(C(C)=O)C(=O)c2ccccc2)c1	.	.	-113*	15µM*	21µM*	.
COc1cc(CN2C[C@@H](CO)O[C@@H](n3cnc4c(NCc5ccc(F)cc5)ncnc43)C2)cc(OC)c1OC	.	.	-69*	?	16µM*	.
Cc1ncc(COP(=O)(O)O)c(C=O)c1O	.	-9%	.	-12%	-8%	.
COc1ccc(NC(=O)CN(Cc2ccccc2)S(=O)(=O)c2ccc3nc(C)sc3c2)cc1	.	6%	.	?	?	.
CC(C)NCC(=O)C12CC3CC(CC(C3)C1)C2	3	7%	-4	-4%	-4%	?
CCn1cc(C(=O)NC2CCCCCC2)c2cc(OC)c(OC)cc2c1=O	-10	3%	0	?	?	13µM*
COc1ccc(CCNC(=O)Cn2c(=O)n(-c3ccc(OC)c(OC)c3)c(=O)c3ccccc32)cc1OC	.	1%	.	-4%	-6%	.
Cc1cccc(-n2c(CNC(=O)c3cccc(F)c3)nnc2SCC(=O)Nc2ccccc2F)c1	.	7%	.	?	-19%	.
CCN(CC(=O)NCc1cccs1)C(=O)c1cccc(S(=O)(=O)N(CC)c2ccccc2)c1	53	.	9	23µM*	?	.
Cc1ccc(NC(=O)c2ccc(COc3ccc4c(c3)CCC4)cc2)c(C)c1	5	-4%	-18	?	?	?
Cc1ccc(C(C)(C)C)cc1S(=O)(=O)Nc1cccc(C(=O)N2CCN(c3ccccn3)CC2)c1	2	.	-9	16µM*	29µM*	?
CNC(=S)Nc1ccc(Cc2ccncc2)cc1	-14	8%	14	0%	-3%	0%
O=C(CCCN1C(=O)/C(=C/c2ccccc2OC(F)F)SC1=S)Nc1cccnc1	4	6%	-85*	13µM*	26µM*	21µM*
O=C(NC1CC1)c1cccc(NC(=O)c2cnn(-c3ccccc3)n2)c1	-1	0%	8	16µM*	23µM*	12µM*
COc1ccc(C2c3c(oc4ccccc4c3=O)C(=O)N2CCCN2CCOCC2)cc1 (stereo unspecified)	7	.	7	23µM*	?	.
O=C1NCC(c2ccccc2)C1C(=O)N/N=C\c1ccc(-c2ccc(Cl)c(Cl)c2)o1 (stereo unspecified)	1	8%	-61*	?	?	?
COC(=O)c1ccc(NC(=O)c2cccnc2)cc1	-4	.	-16	?	-27%	10%
COc1ccc(/C=N/NC(=O)c2ccc(N(C)S(=O)(=O)c3ccccc3)cc2)cc1	-12	7%	-22	23µM*	?	?
